Screen size: about 39,000 compounds; about 3,300 (8.5%) were called active. The sample holds actives, similar compounds and a random draw of the others, so the mix is not that of the screen.

The assay concerns HepG2. The experiment in a line: cytotoxicity call (relative viability < 0.9). To be noted: 10 µM.
As for `CO[C@@]12[C@@H]3N[C@@H]3CN1C1=C(C(=O)C(N)=C(C)C1=O)[C@@H]2COC(N)=O`, the cytotoxicity call is “active”.

On to `C[C@H]1CN([C@@H](C)CO)C(=O)Cc2cc(NC(=O)CCCN(C)C)ccc2O[C@@H]1CN(C)C(=O)NC1CCCCC1`, for which the cytotoxicity call is “inactive”.

Regarding `C[C@H](CO)N1C[C@H](C)[C@H](CN(C)Cc2ccc(Cl)c(Cl)c2)Oc2ccc(NC(=O)Nc3cccc4ccccc34)cc2C1=O`, the cytotoxicity call is “active”.

Consider `C[C@@H]1CCCCO[C@H](CN(C)Cc2ccc(Cl)c(Cl)c2)[C@@H](C)CN([C@@H](C)CO)C(=O)c2cc(NC(=O)Nc3ccc(F)cc3)ccc2O1`, for which the cytotoxicity call was “active”.

For `C[C@@H]1CN([C@@H](C)CO)S(=O)(=O)c2ccc(C#CC(C)(C)O)cc2O[C@H]1CN(C)C(=O)C1CCCCC1`, the cytotoxicity call was “inactive”.

Consider `C[C@@H]1CCCCO[C@H](CN(C)C(=O)Nc2ccccc2)[C@@H](C)CN([C@@H](C)CO)C(=O)c2cc(NS(=O)(=O)c3ccc(Cl)cc3)ccc2O1`, for which the cytotoxicity call was “active”.

As for `C[C@H](CO)N1C[C@H](C)[C@@H](CN(C)Cc2ccc(-c3ccccc3)cc2)Oc2ccc(NC(=O)Nc3ccc(C(F)(F)F)cc3)cc2C1=O`, the cytotoxicity call was “inactive”.

As to `C[C@@H]1CN([C@H](C)CO)C(=O)c2cccc(NC(=O)C3CCOCC3)c2O[C@@H]1CN(C)S(=O)(=O)c1ccc(Cl)cc1`, the cytotoxicity call is “inactive”.

As to `COc1ccc(S(=O)(=O)N(C)C[C@@H]2Oc3cc(-c4ccccc4OC)ccc3S(=O)(=O)N([C@H](C)CO)C[C@H]2C)cc1`, the cytotoxicity call is “inactive”.

With `Cc1ccc(S(=O)(=O)N(C)C[C@@H]2Oc3ccc(NS(=O)(=O)c4cn(C)cn4)cc3C(=O)N([C@@H](C)CO)C[C@H]2C)cc1`, the cytotoxicity call is “inactive”.

Regarding `C[C@@H]1CN([C@H](C)CO)S(=O)(=O)c2ccc(Br)cc2O[C@H]1CN(C)CC1CCOCC1`, the cytotoxicity call is “inactive”.

Take `C[C@@H]1CN([C@@H](C)CO)C(=O)c2cc(NC(=O)Cc3ccccc3)ccc2O[C@@H]1CN(C)S(=O)(=O)c1ccccc1`: the cytotoxicity call was “inactive”.

For the molecule `O=C1N[C@H](Cc2c[nH]c3ccccc23)COC(=O)[C@H](Cc2ccc(F)cc2)CC=CC[C@@H]1CC(=O)N(CCO)Cc1ccccc1`, the cytotoxicity call is “inactive”.

Turning to `Cc1ccc(S(=O)(=O)N(C)C[C@@H]2OCCCC[C@H](C)Oc3ccc(NS(=O)(=O)c4ccc(F)cc4)cc3C(=O)N([C@H](C)CO)C[C@H]2C)cc1`, the cytotoxicity call was “inactive”.

In the case of `COCc1cn(CC[C@@H]2CC[C@H](NC(=O)CCN3CCCCC3)[C@@H](CO)O2)nn1`, the cytotoxicity call was “inactive”.

Regarding `Cc1noc(C)c1S(=O)(=O)Nc1ccc2c(c1)C(=O)N([C@@H](C)CO)C[C@H](C)[C@@H](CN(C)S(=O)(=O)c1cn(C)cn1)OCCCC[C@H](C)O2`, the cytotoxicity call was “inactive”.

Regarding `CC(=O)OCC1=C(C(=O)O)N2C(=O)[C@@H](NC(=O)CSc3ccncc3)[C@H]2SC1`, the cytotoxicity call is “inactive”.

With `C=CC(C)(O)CCC1C(C)(O)CCC2C(C)(C)CCCC21C` (configuration not stated), the cytotoxicity call is “inactive”.

For the molecule `C[C@@H]1CN([C@H](C)CO)C(=O)Cc2cc(NC(=O)CCC(F)(F)F)ccc2O[C@@H]1CN(C)Cc1ccc(-c2ccccc2)cc1`, the cytotoxicity call was “active”.

With `CN1C(=O)c2cc(NC(=O)Cc3cccs3)ccc2OC[C@H]2O[C@H](CC(=O)NCCCN3CCOCC3)CC[C@H]21`, the cytotoxicity call is “inactive”.

Consider `C[C@@H]1CN([C@@H](C)CO)S(=O)(=O)c2ccc(C#Cc3ccncc3)cc2O[C@H]1CN(C)S(=O)(=O)c1ccccc1`, for which the cytotoxicity call is “active”.

Consider `CS(=O)(=O)[O-].C[n+]1ccccc1C=NO`, for which the cytotoxicity call was “inactive”.

Take `CCN1C[C@]23CN(C(=O)c4cnccn4)C[C@@H](C[C@H]2S1(=O)=O)O3`: the cytotoxicity call is “inactive”.

With `O=C(C[C@H]1C[C@H]2c3cc(NC(=O)c4ccc5c(c4)OCO5)ccc3O[C@H]2[C@@H](CO)O1)NCc1cccnc1`, the cytotoxicity call is “inactive”.

On to `CC(C)NC(=O)N(C)C[C@H]1Oc2ccc(NS(=O)(=O)c3cn(C)cn3)cc2CC(=O)N([C@@H](C)CO)C[C@@H]1C`, for which the cytotoxicity call was “inactive”.

Take `C[C@@H]1CCCCO[C@H](CN(C)C(=O)Nc2ccc(F)cc2)[C@@H](C)CN([C@H](C)CO)C(=O)c2cc(NC(=O)Nc3ccc(F)cc3)ccc2O1`: the cytotoxicity call is “inactive”.

On to `C[C@@H]1CN([C@H](C)CO)C(=O)c2cc(NC(=O)Nc3ccccc3)ccc2O[C@@H](C)CCCCO[C@H]1CN(C)S(=O)(=O)c1ccc(Cl)cc1`, for which the cytotoxicity call was “active”.

Regarding `COc1ccc(CN(C)C[C@H]2OCCCC[C@H](C)Oc3ccc(NS(=O)(=O)c4ccc(OC)cc4)cc3C(=O)N([C@H](C)CO)C[C@H]2C)cc1`, the cytotoxicity call is “inactive”.

Turning to `Cc1cc(Cl)cc2sc(N(Cc3ccccn3)C(=O)c3ccc(S(=O)(=O)N4CCCC4)cc3)nc12`, the cytotoxicity call was “inactive”.

For `COCC#Cc1ccc([C@H]2[C@@H](CO)N3C(=O)CN(C(=O)c4ccncc4)C[C@@H]23)cc1`, the cytotoxicity call was “inactive”.

For the molecule `CCS(=O)(=O)N1C[C@]2(C1)CN([C@H](CO)c1[nH]c3cc(ccc3c12)OC)S(=O)(=O)c1ccc(cc1)C`, the cytotoxicity call was “inactive”.

For the molecule `C[C@@H]1CN([C@H](C)CO)C(=O)c2cc(NC(=O)CCCCCC(=O)Nc3ccccc3N)ccc2O[C@@H]1CN(C)S(C)(=O)=O`, the cytotoxicity call is “inactive”.

For the molecule `Cc1noc(C)c1NC(=O)Nc1ccc2c(c1)CC(=O)N([C@@H](C)CO)C[C@H](C)[C@@H](CN(C)Cc1ccc(Oc3ccccc3)cc1)O2`, the cytotoxicity call was “inactive”.

As to `CO[C@H]1CN(C)C(=O)c2ccc(NS(=O)(=O)c3ccccc3)cc2OC[C@H](C)N(C(=O)NC(C)C)C[C@@H]1C`, the cytotoxicity call is “inactive”.

For the molecule `N#CCC(=O)NCc1ccccn1`, the cytotoxicity call was “inactive”.

Turning to `C[C@@H]1CN([C@@H](C)CO)C(=O)Cc2cc(NC(=O)NC3CCCCC3)ccc2O[C@@H]1CN(C)Cc1ccc(Oc2ccccc2)cc1`, the cytotoxicity call was “active”.

As for `COc1cccc(S(=O)(=O)Nc2ccc3c(c2)[C@@H]2C[C@H](CC(=O)NC4CCCCC4)O[C@@H](CO)[C@@H]2O3)c1`, the cytotoxicity call is “inactive”.

With `C[C@H](CO)N1C[C@H](C)[C@H](CN(C)C(=O)Nc2cccc3ccccc23)Oc2ccc(NC(=O)Cc3cn(C)c4ccccc34)cc2C1=O`, the cytotoxicity call was “inactive”.

Consider `O=C(C[C@H]1C[C@@H]2c3cc(NS(=O)(=O)c4ccc(F)cc4)ccc3O[C@@H]2[C@H](CO)O1)N1CCOCC1`, for which the cytotoxicity call was “inactive”.

Turning to `O=C(C[C@@H]1C[C@@H]2c3cc(NC(=O)NC4CCCC4)ccc3O[C@@H]2[C@H](CO)O1)NCc1ccc(Oc2ccccc2)cc1`, the cytotoxicity call is “inactive”.

`C[C@H](CO)N1C[C@H](C)[C@H](CN(C)S(=O)(=O)c2ccccc2F)Oc2ncc(C#Cc3ccccc3)cc2C1=O`: the cytotoxicity call was “inactive”.

In the case of `C[C@H]1CN([C@@H](C)CO)C(=O)c2cccc(NC(=O)C3CC3)c2O[C@@H]1CN(C)S(=O)(=O)c1ccccc1`, the cytotoxicity call is “inactive”.

`COc1ccc(NC(=O)Nc2ccc3c(c2)C(=O)N([C@@H](C)CO)C[C@@H](C)[C@H](CN(C)Cc2ccc(C(F)(F)F)cc2)O3)cc1`: the cytotoxicity call was “inactive”.

Consider `C[C@H]1CN([C@@H](C)CO)C(=O)Cc2cc(NS(=O)(=O)c3cccs3)ccc2O[C@H]1CN(C)Cc1ccc(Oc2ccccc2)cc1`, for which the cytotoxicity call was “inactive”.

Take `C[C@@H]1CCCCO[C@H](CN(C)Cc2ccc(C(F)(F)F)cc2)[C@@H](C)CN([C@@H](C)CO)C(=O)c2cc(NC(=O)Nc3ccc4c(c3)OCO4)ccc2O1`: the cytotoxicity call is “active”.

In the case of `COc1ccc(S(=O)(=O)Nc2ccc3c(c2)C(=O)N([C@@H](C)CO)C[C@H](C)[C@@H](CN(C)C(=O)Nc2ccc(C(F)(F)F)cc2)OCCCC[C@H](C)O3)cc1`, the cytotoxicity call is “active”.

The values above are taken from the antibiotic and cytotoxicity screens of Wong et al. (2023).
